Screening data (PubChem BioAssay)
KB-V1 MDR tox = KB-V1 MDR subline cytotoxicity; KB-V1 MDR cells viability, CellTiter-Glo, 72 h; Potency, µM (titrated, usually from 46.1 µM), hits mostly cytotoxic; 3.4% of 400,000 active; AID 1347076; note: % is set by controls: 0 for no effect and ±100 for the full control effect; nearly all actives have a fitted effect of over 60% in size
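Drug-selected KB-V1 cells, grown in DMEM lacking phenol red with 10% FBS, receive compound titrations; after three days at 37 degrees C, surviving cell ATP is quantified by CellTiter-Glo luminescence and responses normalized and curve-fitted.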
PTAP TSG101 blk = blocks PTAP/TSG101 interaction to inhibit HIV-1 budding; Fluorescence polarization, FITC-PTAP peptide / Tsg101 binding; Potency, µM (highest dose often 115 µM), for the others: at the highest dose activity change, negative = inhibition, most hits filed as inhibitors; 340,000 tested, under 10 active; AID 493005; active = well fitted inhibition curve with a large enough effect in the main read-out, with a control signal flat, not every such curve was filed as active; inconclusive = small, poorly fitted or top-dose-only effect, or effect the other way, or a change in a side signal; inactive = no such curve, though single readings can be large or run the other way; note: % of control where 0% means no effect
Target sequence (Q99816 whole entry, looked up): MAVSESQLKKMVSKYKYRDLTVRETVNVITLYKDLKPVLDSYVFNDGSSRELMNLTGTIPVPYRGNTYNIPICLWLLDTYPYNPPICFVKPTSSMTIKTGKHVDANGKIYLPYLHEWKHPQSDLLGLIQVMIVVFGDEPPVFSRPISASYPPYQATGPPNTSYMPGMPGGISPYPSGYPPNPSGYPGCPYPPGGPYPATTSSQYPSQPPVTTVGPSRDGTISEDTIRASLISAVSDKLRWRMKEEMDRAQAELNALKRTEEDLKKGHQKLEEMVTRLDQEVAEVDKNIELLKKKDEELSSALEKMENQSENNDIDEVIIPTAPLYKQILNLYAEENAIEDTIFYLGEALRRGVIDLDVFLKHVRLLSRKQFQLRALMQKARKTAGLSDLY
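Compounds were pin-transferred onto Tsg101 binding domain (10 uM final) in HEPES pH 7.5 buffer, then FITC-PTAP peptide was added at 50 nM final. After 20 min at RT, polarization reported peptide displacement across a qHTS concentration series.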
RGS4 inhibitor = blocks human RGS4-accelerated GTP hydrolysis | AID 504845 | 0.039% of 390,000 active | Transcreener GDP fluorescence polarization, RGS4-accelerated GTP hydrolysis | Potency, µM (highest dose often 114 µM), for inactives: at the top dose activity change, negative = inhibition, most hits filed as inhibitors | P49798; note: % is set by controls: 0 for no effect and ±100 for the full control effect; nearly all actives have a fitted effect of over 75% in size
Target sequence (P49798 whole entry, looked up): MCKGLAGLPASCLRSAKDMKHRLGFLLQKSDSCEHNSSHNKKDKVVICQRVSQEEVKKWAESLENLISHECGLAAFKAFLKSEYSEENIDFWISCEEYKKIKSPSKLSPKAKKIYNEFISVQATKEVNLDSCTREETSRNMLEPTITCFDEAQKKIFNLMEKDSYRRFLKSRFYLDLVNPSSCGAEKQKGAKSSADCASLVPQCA
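MLSMR compounds (23 nl, pin-transferred) preincubated 10 min at room temperature with a 500nM (2x) first reagent, then RGS4 at 900nM (2x) plus Transcreener GDP mix added; fluorescence polarization (620/688 nm) read before and after 90 min at 30 °C.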
KB-3-1 tox = kills parental KB-3-1 adenocarcinoma cells | 1.4% of 400,000 active | AID 1347075 | KB-3-1 viability, CellTiter-Glo ATP luminescence, 72 h | Potency, µM (doses to about 46.1 µM), most hits filed as cytotoxic; note: % is set by controls: 0 for no effect and ±100 for the full control effect; nearly all actives have a fitted effect of over 60% in size
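KB-3-1 cells, DMEM (no phenol red) + 10% FBS; compound by pin transfer, 72 h, 37 °C. Readout: CellTiter-Glo luminescence after 10 min. Data normalized, curve-fitted.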
MCF10A rereplic = inducers of DNA re-replication in MCF 10A breast cells; MCF 10A DNA re-replication, Hoechst nuclear intensity, 48 h; Potency, µM (highest dose often 46.1 µM), for the others: top-dose activity, positive = re-replication, usual class: activators; 2.9% of 350,000 active; note: % of control where 0% means no effect; nearly all actives have a fitted effect of over 50% in size
SW480 rerep = inducers of DNA re-replication in SW480 colon cancer cells; SW480 DNA re-replication, Hoechst DNA content imaging, 48 h; 1.8% of 340,000 active; Potency, µM (titrated, usually from 46.1 µM), for inactives: top-dose re-replication activation, actives largely listed as activators; note: % of control where 0% means no effect; nearly all actives have a fitted effect of over 55% in size
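Quantitative HTS format with DMSO vehicle controls; 48 hr drug incubation at 37 C, then 40 min Hoechst staining and scanning imager measurement at 405 nm excitation.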
An asterisk follows results filed as active; i = inactive; ? = inconclusive; . = not tested or not shown; ! = not active in a repeat; [ ] = another dose, or the depositor's remark. Most compounds without a hit are left out; they make up all but 6.6% or so of the library. Unless noted, calls come from the whole dose curve; as a rule, active = well fitted curve in the direction sought with a large enough effect; inconclusive = small, poorly fitted or top-dose-only effect, or another doubt; inactive = no such curve, though single readings can be large; an effect the other way counts as inactive or inconclusive. Potency is the fitted concentration of half-maximal effect.

SMILES	KB-V1 MDR tox	PTAP TSG101 blk	RGS4 inhibitor	KB-3-1 tox	MCF10A rereplic	SW480 rerep
COCCC(=O)N1CCC(Oc2ccc(C(=O)NC3Cc4ccccc4C3)cc2)CC1	4.1µM*	-3%	7%	i	13%	2%
CC1=C(C(=O)Nc2ccc(CC(=O)NCc3ccccc3C)cc2)SCCO1	i	-3%	-9%[56.9 µM]	?	?	-1%
O=C(Cn1c(=O)c(=O)n(Cc2ccccc2)c2ccc(Cl)cc21)Nc1cccc(F)c1	13µM*	0%	5%	i	11%	-47%
COc1ccc(C(=S)N2CCOCC2)cc1OC(=O)c1ccccc1Cl	i	-7%	-36%	?	-14%	-8%
O=C(Nc1nc(-c2cccc3ccccc23)cs1)c1cnccn1	?	-5%	-25%	i	18µM*	?
C[C@@H]1CCN(C(=O)[C@H](CCCNC(=N)N)NS(=O)(=O)c2cccc3c2NC[C@H](C)C3)[C@@H](C(=O)O)C1	.	.	.	.	-1%	4%
COc1ccc2c(c1)C=C/C2=C\c1ccc(N(C)C)cc1	i	.	.	?	.	.
O=[N+]([O-])c1ccc(/C=N/NC(=S)Nc2ccc(Cl)cc2Cl)s1	?	2%	-16%	?	?	21µM*
COc1ccc(NC(=O)Nc2cccc(OCc3cc(=O)n4cccc(C)c4n3)c2)c(OC)c1	i	.	17%	i	.	.
Cc1ccc(C(=O)Nc2ccc(Br)cc2)cc1S(=O)(=O)N1CCOCC1	4.1µM*	.	13%	10µM*	.	.
COC(=O)Nc1ccc(S(=O)(=O)N2CCCCC2C(=O)O)cc1 (configuration not stated)	i	-1%	12%	i	-12%	?
CCc1c(C)c(C#N)c2[nH]c3ccccc3n2c1=S	7.3µM*	-4%	?	?	?	-58%
Cc1ccc(CN2CC(C(=O)Nc3cc(C)ccn3)CC2=O)cc1 (configuration not stated)	?	-3%	9%	i	16%	29µM*
CCNC(=S)NC1CC2CCCC(C1)N2CCc1ccccc1 (configuration not stated)	i	-6%	5%	i	0.73µM*	?
COc1ccc(NC(=O)c2cc(-c3ccc(C)c(C)c3O)n[nH]2)cc1Cl	i	-10%	26%[56.9 µM]	i	18µM*	?
CCOc1ccc(/C=N/NC(=O)c2cc(-c3ccco3)nc3ccccc23)cc1	i	3%	?	i	4.1µM*	?
COc1cccc(OCC(=O)NC2CC(=O)N(c3cccc(OC)c3)C2)c1 (configuration not stated)	.	.	-6%	.	.	.
CCNC(=O)NC(=O)C(C)OC(=O)c1oc2ccccc2c1CSC1CCCCC1 (configuration not stated)	13µM*	-2%	20%	i	10%	-3%
CCOc1ccc(C(=O)N(CN2CCCC2=O)c2ccc(C)cc2)cc1	4.6µM*	-12%	0%	i	1%	-2%
CC(O)CNC(=O)C(=O)Nc1c2c(nn1-c1ccc(Cl)cc1)CSC2 (configuration not stated)	i	.	-22%	i	.	.
Cc1ccnc2ccc(Br)cc12	i	.	.	i	.	.
OC[C@H]1O[C@@H](n2cnc3c(NCc4ccccc4)ncnc32)[C@H](O)[C@@H]1O	.	.	i	.	.	.
Cc1ccc2oc(Nc3nc(-c4ccccc4)cc(=O)[nH]3)nc2c1	?	2%	-1%	?	21µM*	?
NC1CCc2ccccc21 (configuration not stated)	i	.	.	?	.	.
Cc1ccc2nc(-c3ccc(NC(=O)Cc4cccs4)cc3)[nH]c2c1	i	-3%	10%	i	?	?
SMILES	KB-V1 MDR tox	PTAP TSG101 blk	RGS4 inhibitor	KB-3-1 tox	MCF10A rereplic	SW480 rerep
O=C(/C=C/c1ccc([N+](=O)[O-])cc1)Nc1cccc(S(=O)(=O)NC2=NCCCCC2)c1	18µM*	-2%	-35%	i	10%	1%
Cc1cccc(-c2nsc(SCC(=O)N3CCCC3)n2)c1	16µM*	-4%	-33%	i	6%	-4%
CN(Cc1ccccc1)C(=O)CSc1nnc(-c2ccco2)n1-c1ccccc1	3.7µM*	-3%	-17%	i	2%	-5%
Nc1ccccc1/C=C/c1ccnc2ccccc12	i	.	.	?	.	.
COc1ccccc1N1CCN(S(=O)(=O)c2ccc(F)cc2)CC1	13µM*	.	30%	i	0%	0%
CCOC(=O)c1c(Nc2ccc(O)cc2)nnc(-c2ccccc2)c1-c1ccccc1	i	.	-14%	i	.	.
Cc1cc(=O)c2cc(Br)ccc2[nH]1	16µM*	-7%	0%	i	4%	0%
O=c1nc(/C=C/c2cccn2-c2ccc([N+](=O)[O-])cc2)cc(C(F)(F)F)[nH]1	i	-2%	-23%	i	-8%	-6%
Cn1c(=O)c2c(nc(CN3CCN(c4ccccc4F)CC3)n2Cc2ccc(F)cc2)n(C)c1=O	i	.	-2%	i	.	.
CCn1c(CCC(=O)Nc2cc(F)ccc2C)nc2cc(S(=O)(=O)N(C)C)ccc21	i	-2%	0%	i	2%	6%
CC(C)(C)C(=O)Cn1ncc(Br)c(Br)c1=O	i	-6%	0%	10µM*	5.8µM*	7.3µM*
COc1ccc(CCNc2nc(=S)[nH]c3cc(OC)c(OC)cc23)cc1OC	i	-3%	-39%	i	2%	-2%
COc1ccc(NC(=O)c2sc3nc(-c4cccnc4)ccc3c2N)cc1OC	i	?	21%	i	15µM*	?
COc1ccc(-c2sc3ccc(N4CCOCC4)cc3c2C#CC2(O)CCCCC2)cc1	i	.	5%	?	?	?
Cc1nc(-c2ccccn2)sc1C(=O)Nc1ccc(F)cc1	18µM*	-2%	37%	?	?	9%
Cc1onc(-c2ccccc2)c1C(=O)OCCOc1cccc(Cl)c1	i	-6%	31%	?	21µM*	6.5µM*
CC(=O)NCc1nc2cccnc2n1Cc1ccccc1	.	.	-15%	.	.	.
